Screening results from PubChem.
Only a selection was taken, and hits are over-represented in it overall.
Tg IFNy HTS: T. gondii growth inhibition under IFN-gamma; Toxoplasma gondii growth in IFN-gamma-treated host cells; stronger effect = lower value; activity change, negative = inhibition, % (test concentration not listed); 69,000 tested, 3.8% active; AID 1259416; in the data active = activity change below about -70%, passing the limit was not always enough;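 also: host cells are HeLa cells infected with Toxoplasma gondii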
Hits are given with their value; 0 = inactive; ! = not confirmed by another sample.

SMILES	Tg IFNy HTS
C[C@H](CO)N1C[C@H](C)[C@@H](CN(C)Cc2ccc(F)cc2)Oc2cc(C#CC(C)(C)O)ccc2S1(=O)=O	-95
Cc1cc(C(=O)NC(CC(C)(C)C)c2cccnc2)n[nH]1 (centres undefined)	0
CC1CCN(c2ncnc3c2cnn3CC(=O)NCc2ccccc2Cl)CC1	-95
COc1ccc(S(=O)(=O)Nc2ccc3c(c2)C(=O)N([C@@H](C)CO)C[C@H](C)[C@H](CN(C)S(=O)(=O)c2ccc(Cl)cc2)OCCCC[C@@H](C)O3)cc1	-112.3
Cc1ccc(OC2(C(=O)N(C)Cc3nncn3C(C)C)CCNCC2)cc1	0
CC1CCCCN1S(=O)(=O)c1ccc2c(c1)CCC(=O)N2CC(=O)NC1CCCC1 (centres undefined)	0
COc1cccc2cc(C(=O)Nc3ccccc3-c3ccc(C)o3)c(=O)oc12	0
COc1ccc(F)c(-c2nc(OC)cc(OC)n2)c1	0
C[C@@H](NC(=O)C[C@H]1CC[C@@H]2[C@@H](COc3ccc(NS(=O)(=O)c4ccc(Cl)cc4)cc3C(=O)N2C)O1)c1ccccc1	-89
CC1CCN(c2ncnc3c2cnn3CC(=O)NCc2ccc(Br)cc2)CC1	-94
CC1=C(C(=O)NCc2ccc3c(c2)OCO3)C2(CCN(S(C)(=O)=O)CC2)OC1=O	0
CCOc1ccccc1C(=O)Nc1ccc(-c2nc(Cn3cc(C)cn3)c(C)o2)cc1	0
Nc1nccc2c1ncn2[C@@H]1C=C(CO)[C@@H](O)[C@H]1O	-78
CC1CCN(S(=O)(=O)c2ccc3c(c2)CCC(=O)N3CC(=O)NCCC2=CCCCC2)CC1	0
C1=CC[C@H]2CN(c3ncnc4[nH]ccc34)C[C@H]2C1	0
NC(=S)c1cc(-c2ccccc2)c(C(F)(F)F)s1	-93
Cc1nn(C(=O)Cn2nc(C)c(Br)c2C)c(C)c1Cl	0
COc1cc(Cl)cc2cc(C(=O)N3CCCC4(CNC(=O)O4)C3)oc12 (centres undefined)	0
Cc1ccccc1CN1CCC2(CC1)CC(OCc1ccncc1)CO2 (centres undefined)	0
O=C(CC1Nc2c3ccccc3nc(=S)n2C1=O)NCc1ccc(Cl)cc1 (centres undefined)	0
Cc1nc(-c2ccccc2)nc2c1CCN(c1ncc(F)cn1)CC2	0
COc1ccc(NC(=O)C2OC3OC(C)(C)OC3C3OC(C)(C)OC23)cc1 (centres undefined)	-94.1
C[C@H](CO)N1C[C@H](C)[C@H](CN(C)C(=O)c2ccccc2)Oc2cc(-c3cccc(C#N)c3)ccc2S1(=O)=O	0
Nc1ccccc1Sc1c(Cl)cncc1Cl	0
COc1cc2c(cc1OC)C(Nc1ccc(Br)cc1)=NC1(CCCC1)C2	-85
SMILES	Tg IFNy HTS
CC(C)c1nc2ccc(Br)cn2c1NC1CCCCC1	0
CN1C(=O)CCc2cc(NS(=O)(=O)c3cccc4nsnc34)ccc21	0
CCOCC12CCCOC1CCN(Cc1cccs1)C2 (centres undefined)	0
Cc1ccc2c(c1)NC1(CCN(C(=O)Nc3ccc4c(c3)OCO4)CC1)c1cccn1-2	0
Cc1nc(-c2cccc(F)c2)sc1CCNC(=O)c1ccc(Cl)cc1	0
C=CCn1cc(CN(C)C(C)c2ccon2)c(C)n1 (centres undefined)	0
COc1ccccc1OCC(=O)n1nc(N)c2c(C(F)(F)F)cc(C)nc21	0
Cc1ccc(N2CCN(C(=O)c3csc(-c4ccc(N5CCCC5)nc4)n3)CC2)cc1	0
CC(C)Cc1ccc(C(=O)C(C)N2CCN(c3ccc(C(F)(F)F)cn3)CC2)cc1 (centres undefined)	0
Cc1nn(Cc2nc(-c3ccc(NC(=O)c4ccccc4F)cc3)oc2C)c(C)c1C	0
Cc1nc(-c2ccc(Cl)cc2)sc1CCNC(=O)c1ccccc1F	0
O=C(O)CC1CC(c2ccccc2)=NO1 (centres undefined)	0
O=C(Nc1ccc2c(c1)OCCO2)c1ccc2nsnc2c1	0
COc1cccc(-c2nc3c(s2)CN(C(=O)Nc2ccccc2C)CC3)c1	0
O=C(NCCCn1cccn1)C1CC(=O)N(c2ccc3c(c2)OCCO3)C1 (centres undefined)	0
O=C1c2c(O)ccc(O)c2C(=O)c2c(NCCNCCO)ccc(NCCNCCO)c21	-88
CCOc1ccc(-c2cnc(-c3nccn3CC)[nH]2)cc1OCC	-80.6
O=C(COC[C@@H]1CCC2C(CCN2Cc2ccco2)O1)N1CCCC1 (some centres undefined)	0
O=C(Cc1cccc(F)c1)N1CCn2cc(Cn3cncn3)nc2C1	0
Cc1cccc(C(C(=O)NCc2[nH]cc(C)c(=O)c2C)N(C)C)c1 (centres undefined)	0
Cc1ccc(Nc2nc(C(=O)NC3CCCCC3)nc3ccccc23)cc1	0
CCOC(=O)c1cnc(SCc2cccc(Cl)c2)nc1N	0
COc1cc2oc(-c3ccc(O)cc3)cc(=O)c2c(OC)c1O	-82
COCCn1c(SCc2ccccn2)nc2c([nH]c3ccccc32)c1=O	0
Cc1ccc(C(=O)NCCc2csc(-c3ccc(C(F)(F)F)cc3)n2)cc1C	0
SMILES	Tg IFNy HTS
Cn1c(=O)c(-c2nc(-c3cccc(Br)c3)no2)c(O)c2ccccc21	0
O=CCN1CCC2(CC1)CN(c1cccc(F)c1)C2=O	0
COCCN1C(=O)CCc2cc(NC(=O)c3ccc(C)cc3)ccc21	0
CCN(Cc1noc(C)n1)C(=O)CC1CCc2ccccc21 (centres undefined)	0
CN(Cc1ncc[nH]1)C(=O)COc1ccc2c(c1)OCO2	0
CCOc1ccc(-c2nc3c(s2)CN(C(=O)Nc2ccc(C)c(C)c2)CC3)cc1	-105.8
COC(=O)CN1C(=O)N(CCc2ccccc2)C2(CCN(Cc3ccncc3)CC2)C1=O	0
C[C@@]1(O)[C@H](O)[C@@H](CO)O[C@H]1n1cnc2c(NC3CCCC3)nc(Cl)nc21	0
CN(C)CC1(O)CCCN(C(=O)CCOc2ccccc2)C1 (centres undefined)	0
Cc1ccc(S(=O)(=O)N2CCC3(CCC(C(=O)NCC4CC4)O3)CC2)cc1F (centres undefined)	0
COCCN1C(=O)CCc2cc(NC(=O)C3CCC3)ccc21	0
